Compounds without any hit were thinned out: in the full panel of roughly 83,000, 20% have a hit.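 Note: values are percent growth. 100 is the growth of untreated cells, values between 100 and 0 indicate rising inhibition; between -100 and 0 indicates cell death.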 Values without a mark were called inactive. Activity calls are given as the source filed them. Rule for the calls: active = growth percent below 10; inactive = the rest.
Legend:
Assay in all cases: NCI-60 one-dose screen, 48 h (100 = growth as untreated, 0 = no growth, -100 = all killed)
[1] = system: HCT-15 colon; settings: 10 µM unless noted
[2] = system: HT29 colon; settings: 10 µM unless noted
[3] = system: SNB-75 CNS; settings: 10 µM unless noted
[4] = system: SNB-19 CNS; settings: 10 µM unless noted
[5] = system: U251 CNS; settings: 10 µM unless noted
[6] = system: PC-3 prostate; settings: 10 µM unless noted
[7] = system: SK-MEL-5 melanoma; settings: 10 µM unless noted
[8] = system: UACC-62 melanoma; settings: 10 µM unless noted
[9] = system: LOX IMVI melanoma; settings: 10 µM unless noted
[10] = system: SK-MEL-28 melanoma; settings: 10 µM unless noted
[11] = system: SK-MEL-2 melanoma; settings: 10 µM
[12] = system: EKVX NSCLC; settings: 10 µM unless noted
[13] = system: SN12C renal; settings: 10 µM unless noted
[14] = system: UO-31 renal; settings: 10 µM unless noted
[15] = system: TK-10 renal; settings: 10 µM unless noted
[16] = system: ACHN renal; settings: 10 µM unless noted
[17] = system: A498 renal; settings: 10 µM unless noted
[18] = system: CCRF-CEM leukemia; settings: 10 µM unless noted
[19] = system: MOLT-4 leukemia; settings: 10 µM unless noted

SMILES	growth [1]	growth [2]	growth [3]	growth [4]	growth [5]	growth [6]	growth [7]	growth [8]	growth [9]	growth [10]	growth [11]	growth [12]	growth [13]	growth [14]	growth [15]	growth [16]	growth [17]	growth [18]	growth [19]
CCCCCCCCCCCC[n+]1ccccc1	39.4%	1.53% (active)	0.831% (active)	8.57% (active)	-0.664% (active)	-38.2% (active)	-95.3% (active)	-41.9% (active)	-40.9% (active)	21.4%	-30.4% (active)	5.6% (active)	3.89% (active)	35%	-54.1% (active)	36.2%	19%	1.54% (active)	-19.1% (active)
Clc1ccc2c(NCCCNCc3ccc4c(c3)OCO4)ccnc2c1	13.2%	4.6% (active)	96.2%	88.7%	10.6%	51.6%	-96% (active)	89.8%	8.83% (active)	51.2%	29.3%	71.8%	66.6%	35.8%	78.4%	40.6%	101%	41.7%	25.1%
Nc1c2c(c(O)c3c1=C(CO)C=N3)=NCCS2	-87.1% (active)	-20.9% (active)	-79.2% (active)	-93.7% (active)	-91.5% (active)	-51.8% (active)	-99.1% (active)	-79.9% (active)	-89.5% (active)	-79% (active)	-54.6% (active)	-63.8% (active)	-63.4% (active)	-86.3% (active)	-79.4% (active)	0.734% (active)	-88.2% (active)	6.13% (active)	-24.7% (active)
Nc1nc(=S)c2ncn(C3OC(COC(=O)c4ccc(Cl)cc4)C(OC(=O)c4ccc(Cl)cc4)C3OC(=O)c3ccc(Cl)cc3)c2[nH]1 (stereo not drawn)	95.5%	87.9%	76.7%	86.9%	38%	84.9%	65.7%	94.1%	90.5%	82.4%	94.5%	71.4%	92.7%	79.4%	91.3%	98.2%	75%	12.7%	65.1%
CCOC(=O)Sc1ncnc2nc[nH]c12	82.5%	59.6%	62%	91.1%	91.7%	88%	74.1%	16%	7.98% (active)	100%	27.9%	97.9%	82.4%	41%	23.2%	70%	84%	13.5%	4.03% (active)
CC(C)=CCc1cc2c(cc1O)C1=C(C(=O)C3=C(C1=O)S(=O)(=O)CCN3)C(C=C(C)C)O2 (stereo not drawn)	-11.5% (active)	-30.5% (active)	-81.1% (active)	-91.1% (active)	-81.3% (active)	10.2%	-99.5% (active)	-32.3% (active)	-65.8% (active)	-75.9% (active)	-53.9% (active)	-26.1% (active)	-36.7% (active)	-2.94% (active)	7.58% (active)	-22.1% (active)	-70% (active)	1.85% (active)	-38.2% (active)
C=CC[n+]1c(/C=C/C=C2\N(C)c3ccccc3C2(C)C)sc2ccc(OC)cc21	12.8%	9.18% (active)	20%	28.2%	15.9%	17.6%	-90.7% (active)	19.5%	15.9%	37.5%	-13.4% (active)	10.9%	11.7%	13.7%	32.8%	10.8%	17.7%	21.5%	10.2%
CO/C=C/C(=O)c1cc2cnc3c(=N)cc(NC(=O)C(C)C)c([nH]1)c23	-26.8% (active)	-21.5% (active)	-11.8% (active)	-29.8% (active)	-74.3% (active)	-21.6% (active)	-96.9% (active)	-53.8% (active)	-73.9% (active)	-44.8% (active)	-65.6% (active)	-36.4% (active)	1.75% (active)	-20.1% (active)	-47.2% (active)	-1.54% (active)	-46.1% (active)	0.169% (active)	-38.7% (active)
Cc1sc2c(c1C)c(=O)nc1c(-c3nc(-c4ccccc4)cs3)n[nH]n12	82.4%	107%	101%	102%	94%	82.1%	102%	91.8%	95.9%	106%	99.9%	80.1%	100%	76.2%	145%	97.1%	105%	85.8%	85.7%
Nc1c2c(c(O)c3c1=C(CO)C=N3)=NCCS2=O (stereo not drawn)	4.65% (active)	-27.4% (active)	-45.3% (active)	-93.6% (active)	-89.8% (active)	8% (active)	-100% (active)	-56.4% (active)	-93.4% (active)	-17.4% (active)	-51.3% (active)	-43.1% (active)	-33.2% (active)	-66.8% (active)	117%	-18.8% (active)	-45.6% (active)	4.74% (active)	-33.8% (active)
N#CC(C#N)=NO	104%	91.7%	89.1%	102%	95.2%	71.8%	108%	102%	95.8%	110%	100%	92.4%	106%	98.6%	93.9%	98.4%	102%	87%	99.8%
CCN1CCN(c2nc(C)cc(N(CCCNc3ccnc4cc(Cl)ccc34)Cc3ccc4c(c3)OCO4)n2)CC1	-32.9% (active)	-26.2% (active)	-53.5% (active)	24.8%	-73.7% (active)	24.7%	-97.6% (active)	-52.9% (active)	-84.4% (active)	-64.1% (active)	-60.1% (active)	35.8%	30.1%	-86.8% (active)	-70.7% (active)	-25% (active)	-27.7% (active)	-13.5% (active)	-14.1% (active)
CCOC(=O)C1=C(C)NC(=O)NC1c1cc(=O)oc2ccc(C)cc12 (stereo not drawn)	104%	95.2%	97%	106%	102%	97.2%	98.2%	99%	97.5%	107%	95.6%	95.2%	101%	93.1%	97.1%	114%	104%	101%	99.1%
O=C(Nc1ccc(C(=O)Nc2ccc(C3=NCCCN3)cc2)cc1)Nc1ccc(C2=NCCCN2)cc1	100%	92.8%	91%	95.6%	84.6%	90%	54.7%	82.7%	85.8%	105%	62.8%	61.4%	91.6%	82.6%	96.7%	86%	119%	70.9%	81.5%
CCN1CCN(c2cc(C)nc(N(CCCNc3ccnc4cc(Cl)ccc34)Cc3cccs3)n2)CC1	3.14% (active)	1.82% (active)	-5.92% (active)	12.5%	0.735% (active)	32.8%	-97.4% (active)	-19.8% (active)	-73.5% (active)	-65.9% (active)	-37.8% (active)	42.3%	39%	-76.1% (active)	-41% (active)	7.79% (active)	-13.7% (active)	1.95% (active)	5.24% (active)
Cc1cc2c(-c3nc4ccccn4c3NC34CC5CC(CC(C5)C3)C4)c(O)c(O)cc2c(O)c1-c1c(C)cc2c(-c3nc4ccccn4c3NC34CC5CC(CC(C5)C3)C4)c(O)c(O)cc2c1O	20%	14.1%	19.6%	17.1%	6.36% (active)	14.7%	-57.7% (active)	0.552% (active)	3.37% (active)	17.3%	-2.48% (active)	5.97% (active)	15.9%	-2.25% (active)	7.59% (active)	7.04% (active)	10.8%	16.4%	8.13% (active)
Cc1ccc(NC(=O)NC(=O)CSc2nc3ccccc3nc2C)cc1	89%	67.5%	70.8%	80.8%	84.2%	67%	38.7%	52.5%	58.8%	75.2%	68.3%	59.6%	73.7%	64.5%	82.3%	75.6%	69.2%	58.9%	74.3%

— PubChem BioAssay (NCI)
